# Reference: PubChem BioAssay (NCI)
# Compounds without any hit were thinned out: in the full panel of roughly 83,000, 20% have a hit.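 Plates (96-well) were seeded with cells, treated with compound at one concentration, and incubated for 48 hours before percent growth was determined.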 Values without a mark were called inactive. Activity calls are given as the source filed them. The calls were made as follows: active = growth percent below 10; inactive = the rest.
# How the values were obtained:
# Assay in all cases: NCI-60 one-dose screen, 48 h (100 = growth as untreated, 0 = no growth, -100 = all killed)
# Conditions in all cases: 10 µM unless noted
# T-47D breast = tested on: T-47D breast
# BT-549 breast = tested on: BT-549 breast
# MDA-MB-435 melanoma = tested on: MDA-MB-435 melanoma
# SW-620 colon = tested on: SW-620 colon
# MCF7 breast = tested on: MCF7 breast
# HCC-2998 colon = tested on: HCC-2998 colon
# KM12 colon = tested on: KM12 colon
# HCT-116 colon = tested on: HCT-116 colon
SMILES,growth (T-47D breast),growth (BT-549 breast),growth (MDA-MB-435 melanoma),growth (SW-620 colon),growth (MCF7 breast),growth (HCC-2998 colon),growth (KM12 colon),growth (HCT-116 colon) [%]
C/C(Nc1ccc(Cl)c(Cl)c1)=C1\CCOC1=O,86.6%,87.2%,82.5%,111%,96.1%,90.3%,96.2%,
CCNc1nc(-c2ccc(Cl)c(OC)c2)c(-c2ccnc(NCCCNS(=O)(=O)c3ccc(Cl)cc3)n2)s1,37.4%,52%,24.8%,80.9%,66.3%,102%,65.3%,
Clc1ccc(CNc2c3ccccc3nc3ccccc23)cc1,43.4%,70.9%,60.7%,31%,16%,-10.2% (active),35.6%,
CCN1C(=O)N(CC)C2C1NN=c1s/c(=C\c3ccc(Cl)cc3Cl)c(=O)n12 (stereo not drawn),58.8%,15.9%,-24.8% (active),20.5%,14%,7.2% (active),7.47% (active),
CSc1nc2sc3c(c2c(=O)n1-c1ccc([N+](=O)[O-])cc1)CCCCC3,89%,102%,97%,95.4%,86.2%,104%,101%,
C=C(C)[C@@H]1CC[C@]2(C)[C@H](CC=C3[C@@H]4[C@H](C)[C@@H](C)CC[C@]4(CO)CC[C@]32C)[C@@]1(C)CCCN,-34.1% (active),55.3%,-60.3% (active),-74.8% (active),0.962% (active),-93.3% (active),-41.3% (active),
CCN(c1ccc(Cl)cc1)c1nc(-c2ccc([N+](=O)[O-])cc2)cs1,77.2%,115%,103%,91.7%,,98.7%,93.2%,97.9
CN([O-])c1nc(N(C)[O-])nc(N2CCOCC2)n1.CN([O-])c1nc(N(C)[OH2+])nc(N2CCOCC2)n1.[Fe+3],93% [100 µM],85.8% [100 µM],-30.5% [100 µM] (active),58.3% [100 µM],90.1% [100 µM],114% [100 µM],33.6% [100 µM],
Cc1ccc(C2=Nc3c(N)ncnc3NC(c3ccc4c(c3)OCO4)C2)cc1 (stereo not drawn),70.5%,61.4%,-34.5% (active),18.3%,25.9%,2.97% (active),35.3%,
C=C(CNCCc1ccc(O)cc1)[C@@H]1CC[C@]2(CO)CC[C@]3(C)[C@H](CC[C@@H]4[C@@]5(C)CCC(NCCO)C(C)(C)[C@@H]5CC[C@]43C)[C@@H]12 (stereo partly drawn),-64.2% (active),-68.1% (active),-92.1% (active),-82.4% (active),-72.3% (active),-84.3% (active),-25.8% (active),
CC1(C)CC[C@]2(C(=O)O)CC[C@]3(C)C(=CC[C@@H]4[C@@]5(C)C/C(=C/O)C(=O)C(C)(C)[C@@H]5CC[C@]43C)[C@@H]2C1,61.9%,88.6%,69.7%,12%,29.5%,50.5%,15.7%,
COC(=O)CNC(=O)[C@H](Cc1ccccc1)NCc1ccncc1,89.6%,96.4%,110%,102%,92.9%,103%,103%,
Brc1c2c(c(Br)c3ccccc13)CCCC2,84.4%,112%,111%,103%,96%,110%,102%,
COC(=O)c1cc(-c2ccccc2)[nH]c1N/N=C/c1c(Cl)cccc1Cl,38.5%,24.1%,-26.9% (active),13.3%,-38.2% (active),,10.2%,
O=S(=O)(NCCNc1nccc(-c2c(-c3cccc(F)c3)nc3occn23)n1)c1ccc(Br)cc1,76.7%,103%,68.5%,91.8%,,,88.9%,69.1
